Records with an inconclusive call do not appear. A call without a number means that no potency is given here. Active and inactive are the calls of the source. The call rests on the fitted dose curve; in most records, active means well fitted inhibition curve with a large enough effect; inconclusive means small, poorly fitted or top-dose-only effect; inactive means no such curve, though single readings can be large or run the other way.
Target: Thyroid hormone receptor beta (Homo sapiens) (UniProt P10828)
Sequence (P10828 whole entry, looked up): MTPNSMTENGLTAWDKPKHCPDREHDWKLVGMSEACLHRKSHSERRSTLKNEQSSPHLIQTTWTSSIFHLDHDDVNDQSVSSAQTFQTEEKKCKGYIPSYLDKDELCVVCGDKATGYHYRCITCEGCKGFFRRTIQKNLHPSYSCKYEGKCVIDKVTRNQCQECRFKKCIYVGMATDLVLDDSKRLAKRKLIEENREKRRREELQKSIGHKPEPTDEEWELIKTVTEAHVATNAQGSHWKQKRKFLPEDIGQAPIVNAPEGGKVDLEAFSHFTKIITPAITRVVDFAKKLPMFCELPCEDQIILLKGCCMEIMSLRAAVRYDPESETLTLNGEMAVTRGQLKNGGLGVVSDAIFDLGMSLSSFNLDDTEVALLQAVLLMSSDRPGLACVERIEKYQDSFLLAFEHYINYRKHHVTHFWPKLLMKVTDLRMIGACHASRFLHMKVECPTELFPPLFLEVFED
Assay: Concentration Response Confirmation Assay for Inhibitors of the Interaction of Thyroid Hormone Receptor and Steroid Receptor Coregulator 2
Conditions: TRb LBD + Texas Red SRC2 peptide, fluorescence polarization, 5 h; series mostly up to 92.2 µM
Summary of the method: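 Compounds were tested in concentration-response against TRβ LBD (0.6 uM) plus Texas Red-labeled SRC2 20-mer (20 nM), T3 1 uM present. After 5 hr incubation at ambient temperature, reduced polarization (ex 555/em 632 nm) marked inhibition.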

SMILES | Potency
Cc1cc2ccccc2n1CCNC(=O)C(C)Oc1ccccc1 (configuration not stated) | inactive
CC(NC(=O)Nc1ccc(O)cc1)(C(F)(F)F)C(F)(F)F | inactive

Reference: PubChem BioAssay AID1573 (National Center for Advancing Translational Sciences (NCATS), 2009)
